{"source": "PubChem BioAssay AID588342", "about": "(National Center for Advancing Translational Sciences (NCATS), 2011)", "note": "Screen size: about 360,000 compounds; about 25,000 (6.9%) were called active. Where a call stands in place of a potency, no number is given. Roughly 9% stayed inconclusive and do not appear here. Calls follow the shape of the dose curve; as a rule, active = well fitted inhibition curve with a large enough effect; inconclusive = small, poorly fitted or top-dose-only effect; inactive = flat fitted curve, though single readings scatter. This excerpt belongs to a sample that is enriched for actives. Potency is read from the fitted curve at half-maximal effect."}
{"biological_target": "Luciferin 4-monooxygenase (Photinus pyralis) (UniProt P08659)", "sequence (P08659 whole entry, looked up)": "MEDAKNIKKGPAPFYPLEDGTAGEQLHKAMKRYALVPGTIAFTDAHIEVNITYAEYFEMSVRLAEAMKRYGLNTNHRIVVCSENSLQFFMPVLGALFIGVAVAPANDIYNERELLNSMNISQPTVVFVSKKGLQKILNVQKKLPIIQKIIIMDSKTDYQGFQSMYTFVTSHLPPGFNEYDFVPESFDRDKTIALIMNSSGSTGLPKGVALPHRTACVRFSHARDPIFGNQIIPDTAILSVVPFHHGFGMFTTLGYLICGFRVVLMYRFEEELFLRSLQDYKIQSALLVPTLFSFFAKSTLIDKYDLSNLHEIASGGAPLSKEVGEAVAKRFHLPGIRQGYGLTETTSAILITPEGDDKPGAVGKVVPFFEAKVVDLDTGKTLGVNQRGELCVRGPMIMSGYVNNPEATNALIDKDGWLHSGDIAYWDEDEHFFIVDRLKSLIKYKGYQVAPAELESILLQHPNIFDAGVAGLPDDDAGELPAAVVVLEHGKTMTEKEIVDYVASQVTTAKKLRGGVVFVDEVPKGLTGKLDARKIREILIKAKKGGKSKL", "assay": "qHTS profiling assay for firefly luciferase inhibitor/activator using purifed enzyme and Km concentrations of substrates (counterscreen for miR-21 project); also: nearly all actives have a fitted effect of over 55% in size", "details": "purified FLuc, luminescence inhibition; series mostly up to 57.5 µM", "in_short": "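Purified P. pyralis luciferase, 10 nM final, with Km-level 10 uM D-luciferin and 10 uM ATP in 50 mM Tris acetate pH 7.5, 10 mM Mg acetate, 0.01% Tween-20, 0.05% BSA; 6-point qHTS titration about 60 µM downward; luminescence read.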"}
{"smiles": "CC(C(=O)N(C)CC(=O)Nc1ccccc1C(F)(F)F)N1C(=O)c2ccccc2C1=O", "note": "(centres undefined)", "Potency": "inactive"}
{"smiles": "O=C(CSc1nc(-c2cccc(F)c2)[nH]c1-c1ccccc1)Nc1ccc2c(c1)OCO2", "Potency": "inactive"}
{"smiles": "Cc1ccsc1C(=O)NCCc1ccco1", "Potency": "21.3 µM (active)"}
{"smiles": "COc1cc(C(=O)Nc2ncccc2C)ccc1OCC(=O)N1CCOCC1", "Potency": "inactive"}
{"smiles": "Cc1ccc(C(=O)Nc2ncccc2C)cc1S(=O)(=O)N1CCOCC1", "Potency": "inactive"}
{"smiles": "Cc1ccc(C)c(C(=O)COC(=O)Cn2[nH]c(=O)c3ccccc3c2=O)c1", "Potency": "inactive"}
{"smiles": "COc1ccc(N2C(=O)CC(Nc3ccc(F)cc3)C2=O)c([N+](=O)[O-])c1", "note": "(centres undefined)", "Potency": "inactive"}
{"smiles": "CNc1nc(-c2ccccc2)cc(-c2ccccc2)n1", "Potency": "inactive"}
{"smiles": "CCOC(=O)C1CCN(C(c2ccc(F)cc2)c2sc3nc(-c4ccco4)nn3c2O)CC1", "note": "(centres undefined)", "Potency": "inactive"}
{"smiles": "Cc1ccc(CN2COc3cc(C)c4c(oc(=O)c5ccccc54)c3C2)cc1", "Potency": "inactive"}
{"smiles": "Cc1cccc2c(=O)n3c(nc12)CCCCC3", "Potency": "inactive"}
{"smiles": "CSCCC(NC(=O)c1ccco1)C(=O)OCC(=O)Nc1ncc(Cl)c(C)c1Cl", "note": "(centres undefined)", "Potency": "inactive"}
{"smiles": "O=c1c2c(nc3nc[nH]n13)CCC2", "Potency": "inactive"}
{"smiles": "Cc1ccc(S(=O)(=O)NCCSc2ccccc2)cc1[N+](=O)[O-]", "Potency": "inactive"}
{"smiles": "COc1ccc(-c2c(C)c3ccc(O)c(CN4CCN(C)CC4)c3oc2=O)cc1OC", "Potency": "inactive"}
{"smiles": "COc1ccc(CN(C)C(=O)c2cc(-c3ccc(C)cc3C)nc3ccccc23)c(OC)c1OC", "Potency": "inactive"}
{"smiles": "Cc1cccc(-n2ncc(C(=O)N3CCc4ccccc4C3)c2C2CCN(C(=O)OC(C)(C)C)CC2)c1", "Potency": "inactive"}
{"smiles": "CCc1ccc(C(=O)COC(=O)c2ccco2)cc1", "Potency": "0.478 µM (active)"}
{"smiles": "CCOCCCNC(=O)c1ccc(CS(=O)(=O)c2cccc(C(F)(F)F)c2)o1", "Potency": "inactive"}
{"smiles": "Cc1ccc(-n2nc(N)c3c(=O)oc(N(C)C)nc32)cc1", "Potency": "inactive"}
{"smiles": "Cc1csc(SCC(=O)N(c2ccccc2)C(C)C)n1", "Potency": "inactive"}
{"smiles": "COc1ccc(OC)c(S(=O)(=O)Nc2ccccc2F)c1", "Potency": "inactive"}
{"smiles": "CCN(CC)c1ccc2cc(C(N)=O)/c(=N\\NC(=O)c3ccncc3)oc2c1", "Potency": "16.9 µM (active)"}
{"smiles": "O=C(c1ccc(Cl)c(S(=O)(=O)N2CCCCCC2)c1)N1CCN(c2ccc(O)cc2)CC1", "Potency": "inactive"}
{"smiles": "Cc1cc(C(F)(F)F)nc(SCC(=O)Nc2nccs2)n1", "Potency": "inactive"}
{"smiles": "CC(C)(C)OC(=O)NCCCCCNC(=O)c1[nH]cnc1C(=O)Nc1nccs1", "Potency": "inactive"}
{"smiles": "O=C(CCc1nc(-c2ccccc2)no1)Nc1cccc(C(=O)NC2CC2)c1", "Potency": "inactive"}
{"smiles": "COc1ccc(-c2nc3sc(CCNS(=O)(=O)c4ccc(F)c(C)c4)c(C)n3n2)cc1", "Potency": "inactive"}
{"smiles": "CS(=O)(=O)Nc1cccc(C2=NN(S(=O)(=O)c3ccccc3)C(c3cccs3)C2)c1", "note": "(centres undefined)", "Potency": "inactive"}
{"smiles": "O=C(O)c1ccc2c(=O)n3c(nc2c1)/C(=C/c1ccc(Cl)c([N+](=O)[O-])c1)CC3", "Potency": "inactive"}
{"smiles": "COCc1cc(C)nc2sc(C(=O)NC3CCCCC3)c(N)c12", "Potency": "16.9 µM (active)"}
{"smiles": "O=C(NCC(=O)N1CCN(c2ccccc2O)CC1)c1ccc2ccccc2c1", "Potency": "inactive"}
{"smiles": "Cc1ccc(-n2[nH]c(C)c(/C=N/NC(=O)c3cccc([N+](=O)[O-])c3)c2=O)cc1C", "Potency": "0.426 µM (active)"}
{"smiles": "Oc1ccc(C2Nc3cccc4cccc(c34)N2)cc1", "Potency": "16.9 µM (active)"}
{"smiles": "COc1cccc(C(=O)NCCSc2ccc(Br)cc2)c1", "Potency": "inactive"}
{"smiles": "COc1cc(OC)cc(C(=O)Nc2nnc(SCC(=O)NCC3CCCO3)s2)c1", "note": "(centres undefined)", "Potency": "15.1 µM (active)"}
{"smiles": "COc1ccc(-c2[nH]ncc2/C=N/NC(=O)c2cc(Br)ccc2O)c(OC)c1", "Potency": "inactive"}
{"smiles": "CC(Sc1nnc(-c2cccs2)n1C1CC1)C(=O)NCC1CCCO1", "note": "(centres undefined)", "Potency": "inactive"}
{"smiles": "CCOC(=O)c1ccc(NC(=O)C2CC(=O)NC(=Nc3ccc(C)c(C)c3)S2)cc1", "note": "(centres undefined)", "Potency": "inactive"}
{"smiles": "O=C(NCc1cccs1)c1cc(-c2ccccn2)nc2ccc(Br)cc12", "Potency": "inactive"}
{"smiles": "COc1ccccc1C(=O)NC(=S)Nc1ccccc1N1CCCCC1", "Potency": "inactive"}
{"smiles": "COc1cc(Br)cc2cc(S(=O)(=O)c3ccccc3)c(=O)oc12", "Potency": "inactive"}
{"smiles": "COc1ccc(C(=O)Nc2ccc(F)cc2F)cc1", "Potency": "10.7 µM (active)"}
{"smiles": "O=C(N/N=C/c1ccc(O)c(O)c1)C1c2ccccc2Oc2ccccc21", "Potency": "inactive"}
{"smiles": "Cn1c(=NC(=O)c2ccco2)sc2cccc(F)c21", "Potency": "3.38 µM (active)"}
{"smiles": "S=C(Nc1ccc(Br)cc1Cl)NC1CCN(Cc2ccccc2)CC1", "Potency": "inactive"}
{"smiles": "C/C=C/c1ccc(OCCOc2ccc(C=O)cc2OC)c(OC)c1", "Potency": "inactive"}
{"smiles": "COC(C(=O)Nc1ccc(C(C)=O)cc1)c1ccccc1", "note": "(centres undefined)", "Potency": "inactive"}
{"smiles": "O=C(CCc1nc(CN2CCN(S(=O)(=O)c3ccc(Cl)cc3)CC2)no1)N1CCCCC1", "Potency": "inactive"}
{"smiles": "CCOc1ccc(Nc2nc(Cl)nc(N3CCN(c4ccc(OC)cc4)CC3)n2)cc1", "Potency": "inactive"}
{"smiles": "COc1ccc(C(=O)Nc2nonc2-c2ccc(OC)c(OC)c2)cc1Cl", "Potency": "inactive"}
{"smiles": "COc1ccc(-c2cc(C(=O)N(C)Cc3ccccc3)c3ccccc3n2)cc1", "Potency": "10.7 µM (active)"}
{"smiles": "CC1=C(c2ccc(F)cc2)S(=O)(=O)N=C1N1CCC(C(=O)NCCc2ccccc2C)CC1", "Potency": "inactive"}
{"smiles": "c1ccc(-c2cc(-c3nnc4sc(-c5ccccn5)nn34)[nH]n2)cc1", "Potency": "10.7 µM (active)"}
{"smiles": "CC(C)Cc1nc(Nc2ccc(S(=O)(=O)N3CCCC3)cc2)c2nnn(Cc3ccccc3)c2n1", "Potency": "inactive"}
{"smiles": "CCCNC(=O)C1CCC(Cn2c(=O)c3sccc3n(Cc3ccccc3F)c2=O)CC1", "note": "(centres undefined)", "Potency": "inactive"}
{"smiles": "C/C(=N/OC(=O)c1ccc(Br)cc1)c1ccc(C)cc1", "Potency": "6.75 µM (active)"}
{"smiles": "O=S(=O)(Nc1ccc(-n2cnnn2)cc1)c1ccc(Cl)cc1", "Potency": "inactive"}
{"smiles": "CCCCOc1ccc(-c2ncc(C(=O)OCC)c(N)n2)cc1", "Potency": "2.69 µM (active)"}
{"smiles": "CCOc1cccc(NC(=O)Cn2nc(-c3ccc4c(c3)OCCO4)ccc2=O)c1", "Potency": "inactive"}
{"smiles": "CC(=O)c1cc(-c2ccccc2)[nH]c1N1CCCC1", "Potency": "inactive"}
{"smiles": "Cc1ccc(C(=O)NC(=S)Nc2ccc(N3CCOCC3)cc2)cc1", "Potency": "inactive"}
{"smiles": "O=C(CN(CC1CCCO1)C(=O)CNS(=O)(=O)c1ccc(F)cc1)NCc1ccco1", "note": "(centres undefined)", "Potency": "inactive"}
{"smiles": "O=C(COc1ncnc2c(Cl)cc(Cl)cc12)N1CCN(S(=O)(=O)c2ccccc2)CC1", "Potency": "inactive"}
